Laboratory results: the supplement of paper PMC6555819

system: VDR:RXRa (NR concentration 270 nM, RXRa partner concentration 90 nM); test: PBM binding z-score (relative to random genomic background probes); higher = stronger binding; sequences stand for … in GC…GCGATTGACAGCGTAGAATGAAGG
Experimental: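 Protein-binding microarray (Agilent 4x180K custom design, double-stranded 60-nt probes: 5' GC cap, 34-nt variable region, 24-nt constant primer region; full probe sequence given). Purified or IVT nuclear receptor:RXRα heterodimers (3:1 NR:RXRα, mostly 270:90 nM) or homodimers were incubated for 1 h in PBS with 2% milk and no ligand, then detected with Alexa488 antibodies. Fluorescence from o1-orientation probes (~5 replicates averaged) was converted to z-scores against 500 random hg19 background probes. Variable regions are seed direct-repeat (DR0–DR5) sites, all their single-nucleotide variants and half-site ablations.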

| Sequence | PBM binding z-score |
| --- | --- |
| CCTCGGAGGAAAGAAGGTCAGAGCTGTCCGCTTT | 1.09 |
| ATATGTAGGTTAAGGGTCATTCAGGTTGGTTCGC | 5.83 |
| CCTACTGGGCCAAAGGGCATTGATTCCAATGCTC | 0.0732 |
| GCGACTGGGGCATCAGCAGGCTACCATAACTTAA | -0.769 |
| ATATGTAGGTTACGGGTCATTCAGGTTGGTTCGC | 4.76 |
| TAGCCTAGGTCAGATCGGGCCAGTTTACGCTATA | 0.663 |
| CCACCAAGGTGAACAAGGTCGTTGATTACTATTC | 6.23 |
| TCTTGTAGATCAAAGGTTAAGATAGCCGAAGCCT | 1.49 |
| AGCGAAAGGTCGTGAGGTGAGTATACAGAAAGGC | 3.51 |
| TCTAGTTGGTCAAAGGTCATACACTCGAAATGCG | 5.38 |
| AGAACGAGGGCACGCTGAGTTGATAGCCGAGTAG | 2.07 |
| CCGAGTGGGGCAAAGGTTACCATACTCAGTACGA | 1.49 |
| AGAATGAAGTTATTAAGATCAGGGAATTGCGGTC | -0.316 |
| TCATATAGGTGAACAGGTGAAAGTCCGTAAGTTA | 1.19 |
| CTCGAAAGTTCGTGCTCAGGTGAGTATACCAAAC | 1.71 |
| AGAATGAGGTTATACGTAGATCTGGGAAGAAAGT | 1.07 |
| ATCTCGAGGTAAAGATAGTTCAGTGAATGCAAAT | 1.23 |
| TCTATTAGTTAATTAGGGCAACCGAAACAGCGGA | 0.823 |
| CAAACTAGGGCAAAGGTCAAAGTCGAGCCAACCA | 5.41 |
| CCGACTGGGGCAGAATGGTTACCATACCATCCGG | -0.638 |

| Sequence | PBM binding z-score |
| --- | --- |
| ATCTCTAGGTAAAGTTCAGTGACAGATCGATAGA | 1.63 |
| CCGACTGGGGCAAGGTTACCTTAACGCACAGCCA | -0.0796 |
| GATACAGGGTCAGGTAGAGGCCAGAGTATGGAAA | 3.35 |
| GATACAGGGTCAGCTAGAGGCTAGAGTATGGAAA | 2.67 |
| GCTTTTAGATCAAGGTTAAGAAAGACTAAGCTAA | 0.374 |
| CGTCCAAGGTCAAGGCCAGTGAAAGAGACTCGAA | 3.69 |
| TCGAGTAGGTTACCAATGGGGCAATCAGCTTTCT | 0.0268 |
| TCATATAGGTAAAAGGTGAAAGTGGGTGTGGTAA | 2 |
| CCTATTAGTTGACCACAAGGGCAACCGAAGCTCG | 0.807 |
| TTACCAAGGTGAAGGTCGTTGTTCCCTCTGTAGA | 1.26 |
| GCGACTGGGGCAACGCAGGTTACCATAAGGTTGG | -0.0248 |
| TCTGCTAGCTCAGTTGGTCAGCTAACGAGCTGCC | -0.839 |
| TCTAGTTGGTCAGAGGTCACACACTCGAAATGCG | 4.95 |
| ACTAGCAGGCCAAGTTTGGTTCACTCAAACAAAG | 0.34 |
| ATATGTAGGTTACAACCGGGTCATTCAGGCTATG | 4.56 |
| CAAACTAGGTCATCCAGGACAGTGAATACATTGA | 4.58 |
| TCTCTGAGGACACGAAAGGTCAGAGCTCGACATC | 3.54 |
| CGGACTAGGTCATCCAGGACAGTGAATACATTGA | 4.36 |
| CCTTACGGGTCACGAGGTTATAGCCCGACGAGCG | 5.11 |
| CCTAGTTGGTCAAGGTCACACGCGCTATAGGTAC | 4.29 |
